Reference: PubChem BioAssay (NCI)
This is part of a sample that, as a whole, favours compounds with a hit. Of some 83,000 tested, about 20% had one in any assay.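 Interpretation: 100, growth as untreated; towards 0, rising growth inhibition; 0, no net growth; 0 to -100, cell death. Compounds scoring below 10 were considered active.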 The source made the active and inactive calls.

What follows are compounds tested on SR leukemia (assay: NCI-60 one-dose screen, 48 h (100 = growth as untreated, 0 = no growth, -100 = all killed)). Conditions: 10 µM unless noted.
Method: Growth inhibition of the SR human tumor cell line is measured as a screen for anti-cancer activity. Cells are grown in 96 well plates and exposed to the test compound for 48 hours. Compounds are tested at a single concentration, which is 10^-5 M for most compounds. The reported endpoint is percent growth (GI% or GIPRCNT), where numbers from 0 - 100% represent growth inhibition, and numbers from -100% - 0 represent cell death. For example, a value of 40 represents 60% growth inhibition. A value of 0 means no net growth occurred over the course of the experiment. A value of -40 indicates 40% of cells at the beginning of the experiment died by the end of the experiment. A value of -100 means all cells are dead at the end of the experiment.
NCI-60 Human Tumor Cell Lines Screen was performed using the standard one-dose NCI protocol, which is described in more detail at https://dtp.cancer.gov/discovery_development/nci-60/default.htm.
Compounds with GIPRCNT values below 10 were considered active. Activity score was based on GIPRCNT using the following formula: […]
Score is 0 for GIPRCNT values of 100 or above, 50 for GIPRCNT values of 0, and 100 for GIPRCNT values of -100.

Row | Structure (SMILES) | growth
1 | Cc1cc(C)nc(SC2=C(Nc3ccc(C)c(Cl)c3)C(=O)N(Cc3ccccc3)C2=O)n1 | 25.4% [30 µM] (inactive)
2 | O=C(O)COc1ccc(Cl)cc1C1CCCCC1 | 95.4% (inactive)
3 | O=C1c2ccccc2OC=C(c2ccccc2)N1CCCCNc1ccc(S(=O)(=O)Nc2ncccn2)cc1 | 78.9% (inactive)
4 | Nc1ccc(-c2cc3c(Nc4ccc(Oc5cccc(C(F)(F)F)c5)c(Cl)c4)ncnc3s2)cc1 | 50.4% (inactive)
5 | COc1ccc(CN2c3ccccc3Oc3ccccc32)cc1O | 17.4% (inactive)
6 | COc1cc(-c2nc(C(=O)NCC(=O)NO)nn2-c2ccc(Cl)cc2)cc(OC)c1OC | 84.8% (inactive)
7 | NC(N)=N/N=C(/c1ccccc1)c1ccc(F)cc1 | -19.4% (active)
8 | Cn1cc(-c2nonc2-c2cn(C)c3ccc(F)cc23)c2cc(F)ccc21 | 31.8% (inactive)
9 | FC(F)(F)c1ccc(-c2cn3nc(-c4c[nH]c5ccc(Br)cc45)sc3n2)cc1 | 85.9% (inactive)
10 | CC(C)(C)c1cc(/C=N\NC(=O)/C=C/C=C/c2ccc3c(c2)OCO3)c(O)c(C(C)(C)C)c1 | 6.69% (active)
11 | COc1ccc(/C=N/C2=C(C#N)C(c3ccc(N(C)C)cc3)c3ccc4ccccc4c3O2)cc1 (stereo not given) | 19.4% (inactive)
12 | Nc1n[nH]c2ccc([C@@H]3Nc4ccc5cn[nH]c5c4[C@H]4C5CCC(C5)[C@@H]34)cc12 (stereo not given in full) | 14.3% (inactive)
13 | O=C1c2cc3c(cc2-c2c1c1ccc(F)cc1c(=O)n2C[C@H](O)[C@H](O)[C@H](O)CO)OCO3 | -8.53% (active)
14 | Cc1cc(N2CCCC2)nc(NC2CCCC(Nc3ccnc4cc(Cl)ccc34)C2)n1 (stereo not given) | -56.6% (active)
15 | O=C(Cc1ccc(/C=C/C(=O)c2ncc[nH]2)cc1)Nc1ccccc1 | 1.14% (active)
16 | CCOc1nc(-c2ccccc2)cc2c(O)c(C(=O)O)[nH]c(=O)c12 | 98.1% (inactive)
17 | N#CN1CC[C@H](C(=O)Nc2cc3cc(C(N)=O)ccc3cn2)C1 | 0.903% (active)
18 | CN(C)S(=O)(=O)c1cccc(-c2nc3sc4c(c3c(=O)[nH]2)CCCC4)c1 | -48.6% (active)
19 | Cn1ncc2c(=O)nc3c(-c4ccccc4)n[nH]n3c21 | 113% (inactive)
20 | N=C(N)c1ccc(-c2ccc(-c3ccc4ccccc4c3)s2)s1 | -37.2% (active)

Row | Structure (SMILES) | growth
21 | CCOC(=O)c1c(C)oc2ncnc(N3CCN(C(=O)COc4ccc(SC)cc4)CC3)c12 | 84.3% (inactive)
22 | CCCCCCN(CCCCCC)C(=N)c1ccnc2ccccc12 | 35.4% (inactive)
23 | C=C1c2nc3ccccc3n2C=C(c2ccc(Cl)cc2)N1Cc1ccc(OC)cc1 | -2.2% (active)
24 | C=C(C)C(=O)Nc1ccc(NC(C)C)cc1 | 96.6% (inactive)
25 | CN(C)c1ccc(N=Nc2ccccn2)c(O)c1 | 3.79% (active)
26 | Cc1cc(N[C@@H]2CCC[C@H](Nc3ccnc4cc(Cl)ccc34)C2)nc(N2CCCCCC2)n1 | -57.4% (active)
27 | COc1ccc2c(c1)c(-c1nonc1-c1cn(C)c3ccccc13)cn2C | 30.1% (inactive)
28 | Cc1ccc(C2Oc3ccccc3C3CC(c4cccs4)=NN32)cc1 (stereo not given) | 102% (inactive)
29 | OCCN1CCN(c2nc(Nc3ccc(-c4nc5ccccc5[nH]4)cc3)c3cn[nH]c3n2)CC1 | -61.1% (active)
30 | O=C(Cn1cccc(Nc2ccccc2)c1=O)Nc1ccccc1 | 104% (inactive)
31 | CC(O)CN(CC(C)O)c1ccc2c(c1)Cc1cc([N+](=O)[O-])ccc1-2 (stereo not given) | 62.5% (inactive)
32 | CC1=C(O)C(=O)C(C(C#N)(C#N)C(C#N)C#N)C1 (stereo not given) | 99.3% (inactive)
33 | COc1ccc(-n2nc(C)c3c(Nc4ccc(NC(=O)Nc5ccc(Cl)c(C(F)(F)F)c5)cc4)ncnc32)cc1 | 20.8% (inactive)
34 | COc1ccc(SC2c3ccc(C)cc3Oc3nc(N)c(C#N)c(N)c32)cc1 (stereo not given) | -28% (active)
35 | COC(=O)[C@@H]1CCCN1C(=O)[C@@H]1CCCN1C(=O)[C@H](Cc1ccccc1)NC(=S)Nc1cc(C(F)(F)F)cc(C(F)(F)F)c1 | 80.9% (inactive)
36 | CCOc1cc2ncc(C#N)c(Nc3ccc(OCc4cccc(F)c4)c(Cl)c3)c2cc1NC(=O)CC1CCSS1 (stereo not given) | -9.65% (active)
37 | O=C(CCN1C(=O)/C(=C/c2ccc(Cl)cc2)SC1=S)NCCCN1CCOCC1 | 102% (inactive)
38 | COc1ccc2cc(-c3nn(-c4ccc(C(=O)O)cc4)cc3CO)ccc2c1 | 90.8% (inactive)
39 | COc1ccc(S(=O)(=O)N2CC3(COC3)C2)cc1NC(=O)c1[nH]c(C)c2c1CCCCC2=O | 51.3% (inactive)
40 | CCN=C1C=CC(=C(c2ccc(N)cc2)c2ccc(N(CC)CC)c(C)c2)C=C1 | -17.6% (active)
